According to PubChem BioAssay (NCI):
The panel holds about 83,000 compounds, 20% with a hit somewhere; the sample as a whole holds those more often.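 Plates (96-well) were seeded with cells, treated with compound at one concentration, and incubated for 48 hours before percent growth was determined.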 Active and inactive are the calls of the source. The calls were made as follows: active = growth percent below 10; inactive = the rest.

Legend:
Assay in all cases: NCI-60 one-dose screen, 48 h (100 = growth as untreated, 0 = no growth, -100 = all killed)
Conditions in all cases: 10 µM unless noted
[1] = tested on: T-47D breast
[2] = tested on: BT-549 breast
[3] = tested on: MDA-MB-435 melanoma
[4] = tested on: SW-620 colon
[5] = tested on: MCF7 breast
[6] = tested on: HCT-116 colon
[7] = tested on: HCC-2998 colon
[8] = tested on: KM12 colon

Measured: growth

C=C1C(=O)O[C@H]2[C@H]1CC/C(COC(=O)/C=C\C(=O)NCc1ccc(Cn3c(=O)sn(-c4ccc(Cl)cc4)c3=O)cc1)=C\CC[C@@]1(C)O[C@@H]21
active: [1] -44.1% | [2] -40.9% | [3] -80.3% | [4] -65.7% | [5] -52% | [6] -66% | [7] -76.8% | [8] -72.7%

Clc1ccc2[nH]c3c(NCCCN4CCOCC4)ncnc3c2c1
inactive: [1] 72.2% | [2] 77.9% | [3] 92.8% | [4] 57.2% | [5] 74.6% | [6] 36.3% | [7] 87.4% | [8] 86.5%

CCOC(=O)C(=CNc1ccccc1[N+](=O)[O-])C(=O)OCC
inactive: [1] 90% | [2] 103% | [3] 111% | [4] 99.5% | [5] 92.9% | [6] 100% | [7] 96.1% | [8] 106%

C=CCO[C@H]1CO[C@H]2[C@@H]1OC[C@@H]2Oc1ccc(Nc2ccnc(Nc3ccc(O[C@H]4CO[C@H]5[C@@H]4OC[C@@H]5OCC=C)c(Cl)c3)n2)cc1Cl
active: [1] -39.7% | [3] -88.4% | [4] -58.9% | [5] -71.1% | [6] -29.7% | [7] -93.3% | [8] -72.1%
inactive: [2] 32.7%

COc1ccc(/C=C2\COc3ccc(O)cc3C2=O)cc1OC
inactive: [1] 73% | [2] 75.7% | [3] 24.4% | [4] 10.6% | [5] 27.3% | [6] 11.7% | [7] 121% | [8] 20.2%

CC(C)(O)c1cccc(F)c1
inactive: [1] 140% | [2] 104% | [3] 103% | [4] 103% | [5] 98.4% | [6] 93.8% | [7] 105% | [8] 103%

Cc1c2c(cn1Cc1ccccc1)CCc1cn(C)nc1-2
inactive: [1] 87.9% | [2] 74.4% | [3] 104% | [4] 109% | [5] 85.2% | [6] 74.3% | [7] 97.6% | [8] 99.9%

O=C(Nc1ccc(N2CCCCC2)c(Cl)c1)c1ccc(Br)o1
inactive: [1] 63% | [2] 81.2% | [4] 74.2% | [5] 49.9% | [6] 84.3% | [7] 111% | [8] 70.1%
active: [3] -95.4%

NC(=S)N/N=C/C(=O)O
active: [6] 6.98%
inactive: [1] 40.9% | [2] 95% | [3] 92.5% | [4] 65.7% | [5] 11.7% | [7] 104% | [8] 99.4%

Cc1cn(C2CCCCC2)c(=O)[nH]c1=O
inactive: [1] 108% | [2] 102% | [3] 108% | [4] 109% | [5] 108% | [6] 107% | [7] 112% | [8] 117%

N=C(N)c1ccc(-c2ccc(-c3ccc(Cl)cc3Cl)o2)nc1
inactive: [1] 59.2% | [2] 94.7%
active: [3] -92.1% | [4] -68.7% | [5] -54.6% | [6] -75.5% | [7] -34.3% | [8] -35.5%

COc1cccc(-c2nc3sccn3c2-c2ccnc(NCCNS(=O)(=O)c3c(Cl)cccc3Cl)c2)c1
inactive: [2] 30.4% | [3] 50.4% | [4] 74.1% | [5] 58.4% | [6] 48.8% | [7] 99.4% | [8] 46.7%
active: [1] 6.81%

Cl.Fc1c[c-]c(-c2ccccn2)c(F)c1.[Pt].c1ccc([PH+](c2ccccc2)c2ccccc2[PH+](c2ccccc2)c2ccccc2)cc1
active: [1] -80.2% | [2] -70.2% | [3] -93.5% | [4] -81.6% | [5] -79.3% | [6] -68% | [7] -76.6% | [8] -90.6%

O=C1Nc2ccccc2SC1c1ccccc1Cl (centres undefined)
active: [3] -12.6%
inactive: [1] 92.9% | [2] 82.9% | [4] 75.5% | [5] 119% | [6] 105% | [7] 124% | [8] 53.7%

CC(=O)c1cc2c(o1)C(=O)c1ccccc1C2=O
active: [1] -25.3% | [2] -87.7% | [3] -94.4% | [4] -77.4% | [5] -65.6% | [6] -83.6% | [7] -87.8% | [8] -63.6%

N#Cc1c(N)nc2c(nnn2-c2cccc(Br)c2)c1N
inactive: [1] 67.1% | [2] 97.1% | [3] 108% | [4] 96.9% | [5] 71.4% | [6] 91.3% | [7] 106% | [8] 97%

Clc1ccc(-c2cn(-c3ccccc3)c(-c3ccccc3)n2)cc1
inactive: [1] 56.7% | [2] 62.9% | [3] 87.7% | [4] 66.7% | [6] 27.2% | [7] 97.6% | [8] 53.6%
active: [5] 9.74%

N#Cc1cnn2c(-c3ccc(Cl)cc3)nc(NCCc3ccccc3)nc12
inactive: [1] 50.9% | [2] 100% | [3] 101% | [4] 98.1% | [5] 79.7% | [6] 81.5% | [7] 106% | [8] 88%

CCN(CC)CCNc1ccc(C)c2sc3cc(C)ccc3c(=O)c12
inactive: [1] 66.5% | [2] 68.3% | [3] 37.3% | [4] 43.6% | [5] 43.7% | [6] 23.1% | [7] 66.4% | [8] 60.1%

Cl.Fc1c[c-]c(-c2ccccn2)c(F)c1.[Pt].c1ccc([PH+](C[PH+](c2ccccc2)c2ccccc2)c2ccccc2)cc1
active: [1] -56.2% | [2] -85% | [3] -83.3% | [4] -78.1% | [5] -83.7% | [6] -83.4% | [7] -87.4% | [8] -82%

Cc1nn(Cc2ccccc2)cc1C(=O)Nc1sc2c(c1C(N)=O)CCC(=O)C2
inactive: [1] 10.5% | [2] 10.4% | [3] 16.7% | [4] 13.4% | [5] 13.6% | [7] 80.6% | [8] 13.5%
active: [6] 6.74%

O=C1C2=C(CCN(Cc3ccccc3)C2)N2CCN=C2N1Cc1ccc(C(F)(F)F)cc1
inactive: [1] 24.1% | [2] 32% | [3] 24.4% | [4] 37% | [5] 21.2% | [6] 23% | [7] 23.9% | [8] 39.4%

COC(=O)Nc1nc2ccc(C(=O)C3CC3)cc2[nH]1
active: [3] -63.7% | [5] 4.01% | [6] 9.29% | [7] -12.7% | [8] -0.0812%
inactive: [1] 57.1% | [2] 74.9% | [4] 20.6%

COc1ccc(CN2C(=O)/C(=C\c3cc(OC)c(OC)c(OC)c3)c3ccccc32)cc1
inactive: [2] 24.5% | [7] 16.9%
active: [1] -2.48% | [3] -10.9% | [4] -40.3% | [5] 7.23% | [6] -93.8% | [8] -23.7%

N#Cc1c(-c2ccc(C(F)(F)F)cc2)cc(N2CC(O)C2)n2c1nc1ccccc12
inactive: [1] 36.1% | [2] 37.9% | [3] 83.7% | [4] 82.8% | [5] 81.6% | [6] 55.4% | [7] 95.6% | [8] 74.2%

CCN(CC)CCOC(=O)Nc1ccccc1Cl
inactive: [1] 98.6% | [2] 81.3% | [3] 108% | [4] 101% | [5] 101% | [6] 72.7% | [7] 101% | [8] 103%

Cc1nc(Nc2ccccn2)sc1C(=O)/C=C/c1ccc(Br)cc1
inactive: [1] 45.7% | [2] 83.3% | [3] 14.6% | [4] 45.7% | [6] 72.6% | [7] 103% | [8] 24.2%
active: [5] 8.46%

O=C(Oc1ccc([N+](=O)[O-])cc1)c1ccc(CBr)cc1
inactive: [1] 125% | [2] 105% | [3] 98.8% | [4] 94.9% | [5] 75.1% | [6] 87.8% | [7] 103% | [8] 103%
